In PubChem BioAssay (NCI):
Values joined by “and” are separate entries in the source; they are usually repeats but may differ in a detail not shown here. Equal values may be shown once. Compounds without any hit were thinned out: in the full panel of roughly 83,000, 20% have a hit.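 The test compound was applied at a single concentration to cells in 96-well plates for 48 hours, and percent growth was recorded.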 Active and inactive are the calls of the source. How the source made its calls: active means growth percent below 10; inactive means the rest.

Assays:
Experiment in all cases: NCI-60 one-dose screen, 48 h (100 = growth as untreated, 0 = no growth, -100 = all killed)
Settings in all cases: 10 µM
NCI-H226 lung = tested on: NCI-H226 lung
NCI-H322M lung = tested on: NCI-H322M lung
HOP-62 NSCLC = tested on: HOP-62 NSCLC
NCI-H460 lung = tested on: NCI-H460 lung
HOP-92 NSCLC = tested on: HOP-92 NSCLC
NCI-H522 lung = tested on: NCI-H522 lung
A549/ATCC NSCLC = tested on: A549/ATCC NSCLC
786-0 renal = tested on: 786-0 renal
DU-145 prostate = tested on: DU-145 prostate
MALME-3M melanoma = tested on: MALME-3M melanoma
MDA-MB-231 breast = tested on: MDA-MB-231 breast
RXF 393 renal = tested on: RXF 393 renal
SF-268 CNS = tested on: SF-268 CNS
SF-295 CNS = tested on: SF-295 CNS
SF-539 CNS = tested on: SF-539 CNS
UACC-257 melanoma = tested on: UACC-257 melanoma
M14 melanoma = tested on: M14 melanoma
COLO 205 colon = tested on: COLO 205 colon
K-562 leukemia = tested on: K-562 leukemia

Measured: growth

NC(=O)c1cc([N+](=O)[O-])c(Cl)c([N+](=O)[O-])c1
active: NCI-H522 lung -4.01%
inactive: NCI-H226 lung 102% | NCI-H322M lung 109% | HOP-62 NSCLC 105% | NCI-H460 lung 107% | HOP-92 NSCLC 14.1% | A549/ATCC NSCLC 98.4% | 786-0 renal 91.2% | DU-145 prostate 65.5% | MALME-3M melanoma 71.3% | MDA-MB-231 breast 92.2% | RXF 393 renal 93.8% | SF-268 CNS 101% | SF-295 CNS 115% | SF-539 CNS 98.1% | UACC-257 melanoma 105% | M14 melanoma 78.6%

O=[N+]([O-])c1ccc(N2CCOCC2)c2c1no[n+]2[O-]
inactive: NCI-H226 lung 35.7% | NCI-H322M lung 28.1% | A549/ATCC NSCLC 21.4% | MDA-MB-231 breast 34.3% | SF-295 CNS 20.5% | UACC-257 melanoma 41%
active: HOP-62 NSCLC 8.11% | NCI-H460 lung 6.53% | HOP-92 NSCLC -31.9% | NCI-H522 lung -70.5% | 786-0 renal -12.8% | COLO 205 colon -53.1% | DU-145 prostate 6.63% | K-562 leukemia -29.6% | MALME-3M melanoma -12.6% | RXF 393 renal -31.4% | SF-268 CNS 4.58% | SF-539 CNS -22.3% | M14 melanoma 0.168%

COC(=O)C1C(O)C(C)C(O)C(C)/C=C\C=C(C)C(=O)Nc2c(C)c(OC(C)=O)c3c(c2O)C(=O)C(C)=C2OCOC(=C23)C(C)=CC(C)(O)C(O)C(C)C1O (stereo unspecified)
inactive: NCI-H226 lung 99.2% | NCI-H322M lung 106% | HOP-62 NSCLC 96.8% | NCI-H460 lung 111% | NCI-H522 lung 59.1% | A549/ATCC NSCLC 98.5% | 786-0 renal 107% | DU-145 prostate 92.2% | K-562 leukemia 106% | MALME-3M melanoma 97.9% | MDA-MB-231 breast 88.6% | RXF 393 renal 98.6% | SF-268 CNS 92.2% | SF-295 CNS 103% | SF-539 CNS 100% | UACC-257 melanoma 93.1% | M14 melanoma 118%

Cc1ccc(NC(=O)CBr)cc1
inactive: NCI-H226 lung 103% | NCI-H322M lung 99.4% | NCI-H460 lung 105% | HOP-92 NSCLC 96% | 786-0 renal 107% | COLO 205 colon 108% | DU-145 prostate 105% | K-562 leukemia 70.8% | MALME-3M melanoma 87.5% | MDA-MB-231 breast 95.1% | RXF 393 renal 102% | SF-268 CNS 104% | SF-295 CNS 103% | SF-539 CNS 111% | M14 melanoma 97.6%
active: NCI-H522 lung -55.6%

CCOP(=O)(OCC)C(O)c1ccccc1Cl (stereo unspecified)
inactive: NCI-H226 lung 98.1% | NCI-H322M lung 93.8% | HOP-62 NSCLC 109% | NCI-H460 lung 102% | NCI-H522 lung 95.7% | A549/ATCC NSCLC 105% | 786-0 renal 102% | COLO 205 colon 107% | DU-145 prostate 97.7% | K-562 leukemia 97.7% | MALME-3M melanoma 86.8% | MDA-MB-231 breast 118% | SF-268 CNS 100% | SF-295 CNS 112% | SF-539 CNS 91.1% | UACC-257 melanoma 106% | M14 melanoma 103%

O=[N+]([O-])c1cc[n+]([O-])c2ccccc12
active: NCI-H226 lung -17.8% | NCI-H322M lung -18.3% | HOP-62 NSCLC -47.9% | NCI-H460 lung -58.4% | HOP-92 NSCLC -41.6% | NCI-H522 lung -61.6% | A549/ATCC NSCLC -25.1% | 786-0 renal -49.2% | COLO 205 colon -74.9% | K-562 leukemia 0.325% | MALME-3M melanoma -69% | MDA-MB-231 breast -45.1% | RXF 393 renal -87.1% | SF-268 CNS 3.65% | SF-295 CNS -17.7% | SF-539 CNS -35% | UACC-257 melanoma -47.1% | M14 melanoma -92.9%

COc1ccc(/C=C\[N+](=O)[O-])cc1OC
active: RXF 393 renal 4.99% and -51.1%
inactive: NCI-H226 lung 101% and 77.5% | NCI-H322M lung 129% and 90.2% | HOP-62 NSCLC 107% and 88% | NCI-H460 lung 45.6% and 63.3% | HOP-92 NSCLC 92.8% and 82.3% | NCI-H522 lung 80.6% and 75.6% | A549/ATCC NSCLC 67.9% and 68.7% | 786-0 renal 96.4% and 47.9% | DU-145 prostate 60.5% and 59.3% | K-562 leukemia 69.7% and 27.5% | MALME-3M melanoma 155% and 105% | MDA-MB-231 breast 91.4% and 68.9% | SF-268 CNS 73.8% and 70.3% | SF-295 CNS 60.6% and 85.3% | SF-539 CNS 88.1% and 59.3% | UACC-257 melanoma 33.8% and 73% | M14 melanoma 75.6% and 42.5%

C=C1C(=O)O[C@@H]2C[C@@H](C)[C@@H]3C=CC(=O)[C@@]3(C)[C@@H](O)[C@H]12
active: NCI-H226 lung -38.6% | NCI-H322M lung -24.7% | HOP-62 NSCLC -44.6% | NCI-H460 lung -26.4% | NCI-H522 lung -81.2% | A549/ATCC NSCLC -3.45% | 786-0 renal -71.6% | COLO 205 colon -95% | DU-145 prostate -100% | K-562 leukemia -56.9% | MALME-3M melanoma -76.6% | MDA-MB-231 breast -63.2% | RXF 393 renal 1.51% | SF-268 CNS -45% | SF-295 CNS -35.8% | SF-539 CNS -73.3% | UACC-257 melanoma 1.25% | M14 melanoma -64.8%

COC12c3c(C)cc(O)c4c(=O)occ(c34)C(=O)C1C13COC(=O)c4c(O)cc(C)c(c41)C(=O)C2C3OC(C)=O (stereo unspecified)
inactive: NCI-H226 lung 100% | NCI-H322M lung 95.4% | HOP-62 NSCLC 82.3% | NCI-H460 lung 97.9% | A549/ATCC NSCLC 107% | 786-0 renal 95.7% | COLO 205 colon 103% | DU-145 prostate 113% | K-562 leukemia 97.8% | MALME-3M melanoma 92.7% | MDA-MB-231 breast 100% | RXF 393 renal 115% | SF-268 CNS 100% | SF-539 CNS 95.9% | UACC-257 melanoma 106%
active: HOP-92 NSCLC -9.88%

CN(C)CC1(N)C(=O)NC(=O)NC1=O
inactive: NCI-H226 lung 87.7% | NCI-H322M lung 104% | HOP-62 NSCLC 98.1% | NCI-H460 lung 107% | HOP-92 NSCLC 112% | NCI-H522 lung 96.4% | A549/ATCC NSCLC 94.2% | 786-0 renal 102% | K-562 leukemia 99.3% | MALME-3M melanoma 108% | MDA-MB-231 breast 98.7% | RXF 393 renal 101% | SF-268 CNS 103% | SF-295 CNS 98.8% | SF-539 CNS 99% | UACC-257 melanoma 87.4% | M14 melanoma 102%

[Cl][Sn]([c]1ccccc1)([c]1ccccc1)[c]1ccccc1
active: NCI-H226 lung -62% | NCI-H322M lung -89.5% | HOP-62 NSCLC -88.4% | NCI-H460 lung -66% | HOP-92 NSCLC -85.6% | NCI-H522 lung -82.2% | A549/ATCC NSCLC -93.6% | 786-0 renal -93.4% | COLO 205 colon -92.5% | DU-145 prostate -84.3% | K-562 leukemia 0.0368% | MALME-3M melanoma -64% | RXF 393 renal -81.5% | SF-268 CNS -79.2% | SF-295 CNS -62.1% | SF-539 CNS -89.5% | UACC-257 melanoma -93.9% | M14 melanoma -76%
